# Laboratory results: PubChem BioAssay (Tox21)
# Records with an inconclusive call do not appear. Where a call stands in place of a potency, no number is given. A number with no mark means an inactive call. Activity calls are given as the source filed them. The call rests on the fitted dose curve; in most records, active means well fitted curve in the direction sought with a large enough effect in the repeat runs; inconclusive means weak or mixed curves; inactive means no such curve, though single readings can be large; an effect the other way counts as inactive or inconclusive.
# Target: Nuclear receptor subfamily 1 group I member 2 (Rattus norvegicus) (UniProt Q9R1A7)
# Sequence (Q9R1A7 whole entry, looked up): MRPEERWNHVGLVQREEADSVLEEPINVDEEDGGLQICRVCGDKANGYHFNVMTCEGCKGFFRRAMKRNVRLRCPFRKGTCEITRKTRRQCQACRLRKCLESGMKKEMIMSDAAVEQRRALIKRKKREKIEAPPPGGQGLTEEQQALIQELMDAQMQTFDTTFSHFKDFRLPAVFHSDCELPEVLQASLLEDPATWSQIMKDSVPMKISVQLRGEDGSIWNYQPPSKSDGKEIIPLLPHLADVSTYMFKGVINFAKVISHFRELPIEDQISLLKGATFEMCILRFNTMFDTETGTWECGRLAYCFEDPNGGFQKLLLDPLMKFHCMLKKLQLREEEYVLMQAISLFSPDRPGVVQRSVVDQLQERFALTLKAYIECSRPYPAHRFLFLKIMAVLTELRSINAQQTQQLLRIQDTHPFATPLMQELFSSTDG
# Test: Rat pregnane X receptor (rPXR) activation by small molecules, qHTS assay (AID 1346983); further: nearly all actives have a fitted effect of over 20% in size
# Conditions: rPXR luciferase reporter cells, One-Glo luminescence, 24 h; active compounds read high
# How it was run: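 Luminescent readout (One-Glo luciferase, 30 min room temperature) followed 24 hr compound treatment at 37 C of rPXR cells plated 2,000 per well and preincubated 5hr; qHTS format with compounds delivered in DMSO.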
row,SMILES,max activation
1,COc1c2occc2c(OC)c2c(=O)cc(C)oc12,-1.72%
2,CC(N)CCCC(C)(C)O (stereo not drawn),-1.43%
3,CC(=O)O[C@@H]1CC2CCC1(C)C2(C)C (stereo partly drawn),-1.62%
4,CN1CCOC(c2ccccc2)c2ccccc2C1 (stereo not drawn),-1.81%
5,CCn1cc(C(=O)O)c(=O)c2cnc(N3CCCC3)nc21,-0.363%

# Target: Cytochrome P450 2D6 (Homo sapiens) (UniProt P10635)
# Sequence (P10635 whole entry, looked up): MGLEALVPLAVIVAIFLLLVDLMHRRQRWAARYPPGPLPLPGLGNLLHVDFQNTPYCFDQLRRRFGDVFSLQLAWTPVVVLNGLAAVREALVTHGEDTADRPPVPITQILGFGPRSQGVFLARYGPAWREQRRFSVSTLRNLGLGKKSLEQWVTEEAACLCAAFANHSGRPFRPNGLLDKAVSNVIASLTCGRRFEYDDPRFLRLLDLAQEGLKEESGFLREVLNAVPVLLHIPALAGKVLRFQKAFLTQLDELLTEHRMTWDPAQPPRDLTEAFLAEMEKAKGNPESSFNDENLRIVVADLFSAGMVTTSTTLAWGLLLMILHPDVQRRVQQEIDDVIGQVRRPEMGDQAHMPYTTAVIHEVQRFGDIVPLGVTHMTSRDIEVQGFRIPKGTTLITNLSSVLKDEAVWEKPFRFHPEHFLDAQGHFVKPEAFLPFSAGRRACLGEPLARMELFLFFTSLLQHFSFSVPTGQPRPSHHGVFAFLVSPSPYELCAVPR
# Test: Cytochrome P450 Family 2 Subfamily D Member 6 (CYP2D6) small molecule antagonists: luciferase reporter qHTS assay (AID 1671196); further: nearly all actives have a fitted effect of over 50% in size; further: potency means the concentration at half of the fitted maximal effect
# Conditions: P450-Glo CYP2D6 enzyme assay, luciferin luminescence, 1 h; series mostly up to 115 µM
# How it was run: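 CYP2D6 activity was followed as luminescence from its luciferin product after a 1 h NADPH-driven reaction at room temperature. Enzyme-substrate mix and compound were pre-incubated for 10 min, and the signal was read 20 min after adding detection reagent.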
SMILES,Potency,"activity change, negative = inhibition"
COc1c2occc2c(OC)c2c(=O)cc(C)oc12,12.3 µM (active),–
CC(C)C[C@@H]1[C@H](c2ccccc2)OC(=O)N1CCCN1CCCCCC1,0.436 µM (active),–
CC/C=C\CCOC(=O)c1ccccc1O,inactive,–
c1ccc2cnccc2c1,35.6 µM (active),–
CC(=O)O[C@@H]1CC2CCC1(C)C2(C)C (stereo partly drawn),inactive,–
CNCCS(=O)(=O)O,inactive,–
CCC/C=C(\C=O)CC,inactive,–
O=C=NCC1CCCC(CN=C=O)C1 (stereo not drawn),31.7 µM (active),–
CC(=O)CC(=O)OC(C)(C)C,inactive,–
CCCC(CC)c1ccccc1 (stereo not drawn),inactive,–
ONc1ccccc1,inactive,–
CCn1cc(C(=O)O)c(=O)c2cnc(N3CCCC3)nc21,–,-1.62% [at 10.5 µM]

# Target: Cytochrome P450 2C19 (Homo sapiens) (UniProt P33261)
# Sequence (P33261 whole entry, looked up): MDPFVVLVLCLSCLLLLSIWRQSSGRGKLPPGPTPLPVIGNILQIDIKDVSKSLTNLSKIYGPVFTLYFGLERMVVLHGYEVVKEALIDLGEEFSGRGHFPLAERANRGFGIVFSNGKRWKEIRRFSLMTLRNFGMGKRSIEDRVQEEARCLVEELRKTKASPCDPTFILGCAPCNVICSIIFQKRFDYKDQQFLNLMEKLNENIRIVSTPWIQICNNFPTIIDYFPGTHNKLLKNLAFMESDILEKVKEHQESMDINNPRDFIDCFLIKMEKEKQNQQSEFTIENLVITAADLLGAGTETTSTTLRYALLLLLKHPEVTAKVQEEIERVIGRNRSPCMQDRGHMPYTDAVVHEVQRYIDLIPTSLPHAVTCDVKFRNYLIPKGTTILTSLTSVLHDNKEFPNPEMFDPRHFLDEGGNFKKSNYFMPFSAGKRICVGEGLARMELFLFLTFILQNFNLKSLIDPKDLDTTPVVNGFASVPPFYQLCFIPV
# Test: Cytochrome P450 Family 2 Subfamily C Member 19 (CYP2C19) small molecule antagonists: luciferase reporter qHTS assay (AID 1671197); further: nearly all actives have a fitted effect of over 65% in size; further: potency means the concentration at half of the fitted maximal effect
# Conditions: P450-Glo CYP2C19 enzyme, luciferin luminescence, 1 h; series mostly up to 115 µM
# How it was run: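 CYP2C19 P450-Glo, 1536-well qHTS. Cpd + enzyme/proluciferin substrate 10 min RT; + NADPH regen, 37C 1 h; stop with luciferin detection reagent, 20 min RT, luminescence (RLU). Pos ctrl ketoconazole.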
SMILES,Potency,"activity change, negative = inhibition"
COc1c2occc2c(OC)c2c(=O)cc(C)oc12,3.47 µM (active),–
C=C(C)c1cccc(C(C)(C)N=C=O)c1,17.8 µM (active),–
CC(N)CCCC(C)(C)O (stereo not drawn),inactive,–
CC(C)C[C@@H]1[C@H](c2ccccc2)OC(=O)N1CCCN1CCCCCC1,2.75 µM (active),–
CCOc1cccc(N)c1,6.3 µM (active),–
CCOc1ccccc1OCC1CNCCO1 (stereo not drawn),inactive,–
c1ccc2cnccc2c1,inactive,–
CCCCCCCCCOC(=O)c1ccccc1C(=O)OCCCCCCCCC,39.8 µM (active),–
CC(=O)O[C@@H]1CC2CCC1(C)C2(C)C (stereo partly drawn),inactive,–
CNCCS(=O)(=O)O,inactive,–
CCC/C=C(\C=O)CC,39.9 µM (active),–
CCC(C)C(=O)OCCc1ccccc1 (stereo not drawn),inactive,–
O=C=NCC1CCCC(CN=C=O)C1 (stereo not drawn),71 µM (active),–
CC(=O)CC(=O)OC(C)(C)C,inactive,–
NCCOCCN,71 µM (active),–
ONc1ccccc1,88.5 µM (active),–
O=C(CCCl)NCCc1ccccc1,inactive,–
CC1(C)Cc2cccc(N)c2O1,17.8 µM (active),–
C=CC/C=C/C,inactive,–
O=C(O)CCCCCC(=O)O,inactive,–
O=Cc1ccccc1Cl,inactive,–
CCO[Si](CC)(OCC)OCC,inactive,–
CCn1cc(C(=O)O)c(=O)c2cnc(N3CCCC3)nc21,–,-11.6% [at 10.5 µM]
O=C(Cl)c1ccccc1[N+](=O)[O-],72.7 µM (active),–

# Target: Cytochrome P450 2C9 (Homo sapiens) (UniProt P11712)
# Sequence (P11712 whole entry, looked up): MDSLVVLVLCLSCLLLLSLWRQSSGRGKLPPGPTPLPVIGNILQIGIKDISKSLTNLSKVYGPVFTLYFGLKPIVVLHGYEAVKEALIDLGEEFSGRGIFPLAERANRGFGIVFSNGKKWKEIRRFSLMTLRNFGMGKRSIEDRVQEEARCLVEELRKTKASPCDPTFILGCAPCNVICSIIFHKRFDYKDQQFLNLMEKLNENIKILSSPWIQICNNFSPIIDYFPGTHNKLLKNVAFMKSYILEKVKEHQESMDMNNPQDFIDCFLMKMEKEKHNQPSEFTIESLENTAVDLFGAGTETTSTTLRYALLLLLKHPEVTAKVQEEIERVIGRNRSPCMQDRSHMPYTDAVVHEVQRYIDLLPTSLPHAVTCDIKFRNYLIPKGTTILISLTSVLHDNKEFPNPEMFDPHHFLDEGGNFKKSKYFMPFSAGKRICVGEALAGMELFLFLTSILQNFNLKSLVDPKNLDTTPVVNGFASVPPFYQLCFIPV
# Test: Cytochrome P450 Family 2 Subfamily C Member 9 (CYP2C9) small molecule antagonists: luciferase reporter qHTS assay (AID 1671198); further: nearly all actives have a fitted effect of over 50% in size; further: potency means the concentration at half of the fitted maximal effect
# Conditions: P450-Glo CYP2C9 enzyme assay, luciferin luminescence; series mostly up to 115 µM
# How it was run: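 Enzyme-substrate mix preincubated with compound 10 min at room temperature; reaction started with NADPH regeneration solution, 1 h 37C. Luminescent luciferin product read after 20 min detection reagent.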
row,SMILES,Potency
1,CC1=C(C(=O)O)N2C(=O)[C@@H](NC(=O)[C@H](N)C3=CCC=CC3)[C@H]2SC1,inactive
2,COc1c2occc2c(OC)c2c(=O)cc(C)oc12,12.3 µM (active)
3,C=C(C)c1cccc(C(C)(C)N=C=O)c1,15.9 µM (active)
4,CC(N)CCCC(C)(C)O (stereo not drawn),inactive
5,c1ccc2cnccc2c1,inactive
6,CCCCCCCCCOC(=O)c1ccccc1C(=O)OCCCCCCCCC,39.8 µM (active)
7,CC(=O)O[C@@H]1CC2CCC1(C)C2(C)C (stereo partly drawn),inactive
8,CNCCS(=O)(=O)O,inactive
9,CCC/C=C(\C=O)CC,63.3 µM (active)
10,CCC(C)C(=O)OCCc1ccccc1 (stereo not drawn),inactive
11,O=C=NCC1CCCC(CN=C=O)C1 (stereo not drawn),10 µM (active)
12,COC(=O)c1cccc(Cl)c1,inactive
13,CC(=O)CC(=O)OC(C)(C)C,inactive
14,NCCOCCN,inactive
15,CCCC(CC)c1ccccc1 (stereo not drawn),inactive
16,O=C(CCCl)NCCc1ccccc1,inactive
17,OCC(O)CN1CCN(c2ccccc2)CC1 (stereo not drawn),inactive
18,CC1(C)Cc2cccc(N)c2O1,11.2 µM (active)
19,C=CC/C=C/C,inactive
20,O=C(Cl)c1ccccc1[N+](=O)[O-],inactive

# Target: Cytochrome P450 1A2 (Homo sapiens) (UniProt P05177)
# Sequence (P05177 whole entry, looked up): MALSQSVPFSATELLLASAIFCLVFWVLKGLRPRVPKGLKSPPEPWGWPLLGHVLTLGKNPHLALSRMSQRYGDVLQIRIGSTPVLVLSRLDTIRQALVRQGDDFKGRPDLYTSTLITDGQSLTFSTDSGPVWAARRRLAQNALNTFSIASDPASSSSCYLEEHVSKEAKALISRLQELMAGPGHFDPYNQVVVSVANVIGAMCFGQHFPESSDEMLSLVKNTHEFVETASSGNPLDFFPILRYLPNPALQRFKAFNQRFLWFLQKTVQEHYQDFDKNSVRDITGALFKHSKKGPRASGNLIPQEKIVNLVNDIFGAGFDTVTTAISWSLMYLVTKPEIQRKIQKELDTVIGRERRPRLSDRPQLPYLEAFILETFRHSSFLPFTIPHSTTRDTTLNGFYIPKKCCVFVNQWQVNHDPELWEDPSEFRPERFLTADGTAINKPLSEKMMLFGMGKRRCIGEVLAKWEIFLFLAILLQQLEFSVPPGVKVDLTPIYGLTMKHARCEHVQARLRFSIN
# Test: Cytochrome P450 Family 1 Subfamily A Member 2 (CYP1A2) small molecule antagonists: luciferase reporter qHTS assay (AID 1671199); further: nearly all actives have a fitted effect of over 50% in size; further: potency means the concentration at half of the fitted maximal effect
# Conditions: P450-Glo CYP1A2 enzyme, luciferin luminescence, 1 h; series mostly up to 115 µM
# How it was run: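 Luminescence from luciferin formed by CYP1A2 from a proluciferin substrate, read 20 min after detection reagent. Compound was pre-incubated 10 min with enzyme-substrate, and reaction started with NADPH regeneration solution for 1 h at room temperature; furafylline control.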
row,SMILES,Potency
1,CC1=C(C(=O)O)N2C(=O)[C@@H](NC(=O)[C@H](N)C3=CCC=CC3)[C@H]2SC1,inactive
2,COc1c2occc2c(OC)c2c(=O)cc(C)oc12,0.144 µM (active)
3,CC(N)CCCC(C)(C)O (stereo not drawn),inactive
4,CC(C)C[C@@H]1[C@H](c2ccccc2)OC(=O)N1CCCN1CCCCCC1,inactive
5,Cc1c(N)cccc1Cl,11.3 µM (active)
6,CC/C=C\CCOC(=O)c1ccccc1O,31.7 µM (active)
7,CCOc1cccc(N)c1,35.4 µM (active)
8,CCOc1ccccc1OCC1CNCCO1 (stereo not drawn),0.575 µM (active)
9,CC(=O)C1C(=O)C=C(C)OC1=O (stereo not drawn),inactive
10,CCCCCCCCCOC(=O)c1ccccc1C(=O)OCCCCCCCCC,35.5 µM (active)
11,CC(=O)O[C@@H]1CC2CCC1(C)C2(C)C (stereo partly drawn),inactive
12,CNCCS(=O)(=O)O,35.9 µM (active)
13,CCCc1ccc(O)cc1,44.8 µM (active)
14,CCCC(=O)OCCC(C)CCC=C(C)C (stereo not drawn),39.9 µM (active)
15,CCC(C)C(=O)OCCc1ccccc1 (stereo not drawn),inactive
16,O=C=NCC1CCCC(CN=C=O)C1 (stereo not drawn),inactive
17,CC(=O)CC(=O)OC(C)(C)C,inactive
18,Cc1ccc(N)cc1S(=O)(=O)O,39.9 µM (active)
19,NCCOCCN,17.8 µM (active)
20,CCCC(CC)c1ccccc1 (stereo not drawn),inactive
21,ONc1ccccc1,14 µM (active)
22,CC(C)CO,inactive
23,O=C(CCCl)NCCc1ccccc1,inactive
24,OCC(O)CN1CCN(c2ccccc2)CC1 (stereo not drawn),inactive
25,O=C(O)CCCCCC(=O)O,inactive
26,O=Cc1ccccc1Cl,inactive
27,CCO[Si](CC)(OCC)OCC,inactive
